High-throughput results (PubChem)
Sampled rows, rich in hits. Any-hit rate of the full collection: about 20%.
Pf growth 96h: P. falciparum growth inhibition at 96 hour, primary screen for plastid delayed-death inhibitors; P. falciparum luciferase reporter growth, 96 h; Potency, µM (series often up to 28.7 µM), for the others: at the top dose activity change, negative = inhibition, hits mostly inhibitors; actives 6.9% (n = 320,000); also: potency is read from the fitted curve at half-maximal effect; % is scaled to controls: 0 for no effect and ±100 for the full control effect
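Two-generation exposure (96 h) targets delayed-death phenotype. Reporter parasites carrying integrated firefly luciferase, in red cells at 2% hematocrit and 0.05% parasitemia final, kept at 37 C, 5% CO2; luminescence loss indicates inhibition.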
HCMV antiviral: inhibitors of human cytomegalovirus. AID 1259415. HFF cells, HCMV-luciferase reporter, 72 h; stronger effect = lower value. activity change, negative = inhibition, % at 57.5 µM. actives 4.5% (n = 410,000); in the data active = activity change below about -60%; inconclusive = no clear call, values can overlap the other calls; inactive = above about -39%; also: % is scaled to controls: 0 for no effect and ±100 for the full control effect
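Human foreskin fibroblasts infected with luciferase-reporter HCMV at MOI 1 PFU/cell, compounds at two doses. Luciferase measured 72 h post infection; normalized to buffer-only basal and Salinomycin (10uM) controls.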
CHX counter: counter-screen for Shiga toxin inhibitors: cycloheximide protein synthesis inhibition; cell reporter, cycloheximide protein synthesis inhibition counterscreen; max response, %; actives 12% (n = 300,000); AID 2314; in the data active = max response mostly above about 13%, no sharp cut-off; inactive = mostly below about 14%; also: read at 38.3 µM for the half of the compounds with a filed dose; 0% is about no effect
Pf growth 48h: P. falciparum growth inhibition at 48 hours (one generation) | P. falciparum luciferase growth in erythrocytes, 48 h | Potency, µM (doses to about 28.7 µM), inactives show at the top dose activity change, negative = inhibition, most hits filed as inhibitors | actives 5.9% (n = 310,000); also: potency is read from the fitted curve at half-maximal effect; % is scaled to controls: 0 for no effect and ±100 for the full control effect
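Read-out is firefly luciferase luminescence from an integrated reporter in P. falciparum, so falling signal marks reduced parasite growth. Infected erythrocytes were at 2% hematocrit and 0.1% parasitemia (final) in Albumax-supplemented RPMI 1640.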
Shiga inhibitor: inhibitors of Shiga toxin in Vero cells; Vero cells, Shiga toxin protein synthesis inhibition reporter; inhibition, % at 38.7 µM; actives 9.2% (n = 290,000); AID 2315; in the data active = inhibition mostly above about 28%, no sharp cut-off; inactive = mostly below about 43%; also: 0% is about no effect
Active calls of the source: *; [ ] = another dose, or the depositor's remark. Unless noted, calls follow the shape of the dose curve; as a rule, active = well fitted inhibition curve with a large enough effect; inconclusive = small, poorly fitted or top-dose-only effect, or another doubt; inactive = no such curve, though single readings can be large or run the other way.

How did CCOC(=O)N1CCN(C(=O)c2cc(COc3c(F)cccc3F)on2)CC1 do in these assays?
Pf growth 96h: inconclusive; HCMV antiviral: 61; CHX counter: 74*; Pf growth 48h: 23%; Shiga inhibitor: 129*

How did Cc1ccc(S(=O)(=O)CC(=O)Nc2ccccn2)cc1 do in these assays?
Pf growth 96h: 30%; HCMV antiviral: -63*; CHX counter: -7; Pf growth 48h: 26%; Shiga inhibitor: -1

How did Cc1ccc(Cl)c(OCC(=O)Nc2ccc3c(c2)OCCO3)c1 do in these assays?
HCMV antiviral: 73; CHX counter: 52*; Pf growth 48h: 113%; Shiga inhibitor: 112*

What do the screens show for `Cc1ccccc1-n1sc2cc(F)ccc2c1=O`?
Pf growth 96h: 33%; HCMV antiviral: -98*; CHX counter: 19; Pf growth 48h: inconclusive; Shiga inhibitor: 41

Results for O=[N+]([O-])c1cccc(Oc2ncccc2[N+](=O)[O-])c1 ?
HCMV antiviral: -30

What do the screens show for `NC(=O)c1c(NC(=O)c2cccnc2Cl)sc2c1CCCC2`?
Pf growth 96h: 84%; HCMV antiviral: -16; CHX counter: 3; Pf growth 48h: 48%; Shiga inhibitor: 15

How did C[C@H]1COC[C@@H](C/C=C/c2ccccc2)N1c1ccccc1 do in these assays?
HCMV antiviral: -30

Results for O=C(CSc1cccs1)NCCc1ccccc1 ?
Pf growth 96h: 45%; HCMV antiviral: -36; CHX counter: 42*; Pf growth 48h: 28%; Shiga inhibitor: active

Results for CCOC(=O)c1cnc(N2CC2)nc1N ?
HCMV antiviral: -68*

What do the screens show for `COc1cccc(-c2nnn(CC(=O)N(C3CCCCC3)C3CCS(=O)(=O)C3)n2)c1` (stereo not given)?
HCMV antiviral: 4

Results for CN(C)c1ccc(C(=O)OCc2ccc(Br)cc2)cc1 ?
Pf growth 96h: 18%; HCMV antiviral: -5; CHX counter: 16; Shiga inhibitor: 67*

What do the screens show for `COc1ccc(Cc2nc3ccc(C(=O)NCc4cccc(C)n4)cc3o2)cc1OC`?
HCMV antiviral: 28

Results for Cc1nc2ccccc2n1/N=C/c1ccc([N+](=O)[O-])o1 ?
HCMV antiviral: -67*

Results for OCCN1CCN(c2nc(N3CCCCC3)nc(N3CCCCC3)n2)CC1 ?
Pf growth 96h: 60%; HCMV antiviral: inconclusive; CHX counter: -7; Pf growth 48h: 10µM*; Shiga inhibitor: -7

What do the screens show for `Cc1onc(C(=O)Nc2sc3c(c2C(N)=O)CCCC3)c1[N+](=O)[O-]`?
Pf growth 96h: -6%; HCMV antiviral: 0; CHX counter: 20*; Pf growth 48h: -7%; Shiga inhibitor: 34

What do the screens show for `CCOC(=O)c1c(C)[nH]c(C(=O)OC(C)C(=O)NC2CCCCC2C)c1C` (stereo not given)?
Pf growth 96h: inconclusive; HCMV antiviral: 79; Pf growth 48h: inconclusive

Results for CCC(C)Nc1nc2c(c(=O)n(C)c(=O)n2C)n1Cc1ccc(F)cc1 (stereo not given) ?
Pf growth 96h: -1%[5.75 µM]; HCMV antiviral: 12; CHX counter: -2; Pf growth 48h: -14%; Shiga inhibitor: -3

How did COc1ccc(-c2nc3c(c(=O)c4ccccc4n3C)c(=O)n2Cc2ccccc2)cc1 do in these assays?
Pf growth 96h: 2.9µM*; HCMV antiviral: inconclusive; CHX counter: -1; Pf growth 48h: -20%; Shiga inhibitor: -4

What do the screens show for `Cc1cc(C)n(Cc2ccc(C(=O)N/N=C/c3ccc(-c4ccc([N+](=O)[O-])cc4)o3)o2)n1`?
Pf growth 96h: 5.2µM*; HCMV antiviral: -64*; CHX counter: -1; Pf growth 48h: -10%; Shiga inhibitor: -5

What do the screens show for `CCCn1c(CN2CCN(c3ccc(OC)cc3)CC2)nc2c1c(=O)[nH]c(=O)n2C`?
HCMV antiviral: 5

Results for COCCCNC(=O)C[C@H]1C[C@H](C(=O)N2CCOCC2)[C@@]2(CCC3CCCC3)c3[nH]c4ccc(Cl)cc4c3CCN2C1=O ?
HCMV antiviral: -7

What do the screens show for `Cc1ccc2nc(NC(=O)Cn3cc4c(n3)CCCCC4)sc2c1`?
Pf growth 96h: 10%; HCMV antiviral: -1; CHX counter: 16*; Pf growth 48h: 46%; Shiga inhibitor: 30

Results for CN(Cc1ccc(F)cc1)Cc1nc(CCc2ccccc2)no1 ?
Pf growth 96h: 1%; HCMV antiviral: -35; CHX counter: 1; Pf growth 48h: 16%; Shiga inhibitor: -10

Results for CC(=O)c1cccc(NC(=O)c2ccc(N(Cc3ccccc3)S(C)(=O)=O)cc2)c1 ?
Pf growth 96h: -28%; HCMV antiviral: 6; CHX counter: -2; Shiga inhibitor: 19

Results for COc1cccc(C(=O)Nc2cc(C(=O)NCc3ccc(C)cc3)ccc2N2CCC3(CC2)CC(c2ccccc2)=NO3)c1 ?
Pf growth 96h: 1.3µM*; HCMV antiviral: -15; CHX counter: 8; Pf growth 48h: inconclusive; Shiga inhibitor: 33

Results for CC(=O)Nc1ccc(NC(=O)C(C)Oc2ccc(C)nc2[N+](=O)[O-])cc1 (stereo not given) ?
Pf growth 96h: -27%; HCMV antiviral: 0; Pf growth 48h: 5%

What do the screens show for `COc1ccc(CCC(=O)N2CCN(c3cccc(C)c3C)CC2)cc1`?
Pf growth 96h: inconclusive; HCMV antiviral: -80*; CHX counter: -1; Pf growth 48h: inconclusive; Shiga inhibitor: -7

Results for COc1ccccc1NC(=O)C(C)OC(=O)C1CCN(S(=O)(=O)c2ccc(C)c(C)c2)CC1 (stereo not given) ?
Pf growth 96h: -25%; HCMV antiviral: -14; Pf growth 48h: inconclusive

Results for O=C(c1ccc(F)cc1)C1CCN(CCn2c(=O)[nH]c3ccccc3c2=O)CC1 ?
CHX counter: -4; Shiga inhibitor: -4

What do the screens show for `CCOC(=O)N1CCN(C(=O)c2ccc3c(c2)N(Cc2cccc(Cl)c2)C(=O)c2ccccc2S3=O)CC1` (stereo not given)?
Pf growth 96h: 19%; HCMV antiviral: inconclusive; CHX counter: 2; Pf growth 48h: 7.4µM*; Shiga inhibitor: -2

How did Cc1[nH]ncc1-c1nc2ccccc2[nH]1 do in these assays?
Pf growth 96h: -18%; HCMV antiviral: -20; CHX counter: 1; Pf growth 48h: -12%; Shiga inhibitor: 20

What do the screens show for `O=C(NCC(=O)N1CC(O)CC1C(=O)N1CCCC1C(=O)OCc1ccccc1)OCc1ccccc1` (stereo not given)?
Pf growth 96h: 20%; HCMV antiviral: -26; CHX counter: -3; Pf growth 48h: 48%; Shiga inhibitor: -8
